Hit rate of the full screen: of about 69,000 compounds, about 8,600 (12%) showed an effect of 50% or more. Many of the other results were omitted from the sample, so strong results are more common in it than they were.
These molecules were tested on Plasmodium berghei (assay: Screen against P. berghei liver stage (PbLuc), transformed with Luciferase, at 10uM). Conditions: tested at 10 uM.
Format: functional, HepG2

Row | Compound | INHIBITION [%]
1 | CCCC1CCCN(C(=O)Nc2cccnc2OC)CC1 (stereo not given) | 81.6
2 | O=C(NCC1CC1)[C@@H]1CCO[C@@H]2CCN(c3ncccn3)C[C@@H]21 | 44.2
3 | Cc1ccccc1-c1noc(CNc2ccc(F)cc2OCCO)n1 | 52.6
4 | COCCN(Cc1cccs1)C(=O)c1ccc(=O)n(C)c1 | -7.66
5 | O=C(NCc1ccc2c(c1)OCO2)Nc1cccnc1N1CCCC1 | -4.94
6 | C1CN(CC2CCOCC2)Cc2c(COCC3CC3)nnn2C1 | 8.03
7 | O=C(O)CC1COCCN1CCCc1ccccc1 (stereo not given) | 56.2
8 | CCc1ccc(CN2CCc3ncnc(-c4cccnc4)c3CC2)o1 | -48.8
9 | c1cc(CCN2CCN(c3ccc4nncn4n3)CC2)ccn1 | -33.7
10 | CCOCCNCc1cc(O)c2cc(C)ccc2n1 | 53.3
11 | Cc1cc(NC(=O)C(C)Nc2cccc(COCc3ccco3)c2)on1 (stereo not given) | 39.5
12 | CSc1ncc(C(=O)NCCn2nccc2C)cn1 | 5.785
13 | O=C(CN1CCCC(c2ccn[nH]2)C1)Nc1nc2c(s1)CCC2 (stereo not given) | 83.2
14 | c1coc(CN2CCC3(CC2)COCCN(CCN2CCCC2)C3)c1 | 0.923
15 | Cc1ccc(C(=O)N2C[C@H]3CCC[C@@]3(COc3ccccn3)C2)nc1 | -10.2
16 | CCC(=O)N1CCc2onc(CNS(C)(=O)=O)c2C1 | 69.3
17 | CN(CCCNC(=O)c1ccc(C#N)cc1)CC(F)(F)F | 21.8
18 | CCOC(=O)[C@H]1CNC[C@H]1C(=O)OCC | 22
19 | Cc1cccc(OCCCNC(=O)NC(C)c2nncn2C)c1 (stereo not given) | 15.9
20 | CC(O)CCn1ccc2[nH]c(=O)c(C#N)cc2c1=O (stereo not given) | -1.09
21 | O=C(NCC1CC1)C1=NOC2(CCN(Cc3ccsc3)C2)C1 (stereo not given) | 38.5
22 | COCc1nc(CN2CCN(c3ccc(OC)cc3)C(=O)C2C)no1 (stereo not given) | 11
23 | COc1cc(F)cc2sc(NC(=O)COCC3CCCO3)nc12 (stereo not given) | 16.1
24 | COC(=O)CC1CCN(C(=O)c2ccc(-n3nnnc3C)cc2)CC1 | 27
25 | CCc1nc(C2CCCN2C(=O)c2cnns2)no1 (stereo not given) | 29.765
26 | CN1CCCC1c1ccc(C(=O)Nc2c3c(nn2C)CCC3)s1 (stereo not given) | 56
27 | CN(Cc1cccs1)S(=O)(=O)c1ccc(C(F)(F)F)nc1 | 35.1
28 | O=C(NCCc1csc(-c2ncccn2)n1)c1cnn2c1CCCC2 | -52.5

Row | Compound | INHIBITION [%]
29 | CCc1nc(C2CCCN(C(=O)C(C)(C)NS(C)(=O)=O)C2)no1 (stereo not given) | 3.73
30 | C[C@@H]1CN(C(=O)C2CCS(=O)(=O)CC2)C[C@]1(C)O | -7.81
31 | Cc1ccccc1-n1nc(C)c(CN(C)C(C)Cc2ccccn2)c1C (stereo not given) | 24
32 | CCOC(C)c1nccn1Cc1noc(CC)n1 (stereo not given) | 8.41
33 | Cc1noc(CCCC(=O)N2CCCCC2CNS(C)(=O)=O)n1 (stereo not given) | 49.7
34 | Cc1cc(C(=O)NS(C)(=O)=O)ccc1I | 52
35 | Cc1nn(C)c2cnn(Cc3ccc(C(=O)N4CCCCC4)o3)c12 | 21.7
36 | Cc1cc(CCC(=O)NCc2ncc[nH]2)ccc1Br | 54.8
37 | NC(=O)CN1CC(O)c2ccccc2S1(=O)=O (stereo not given) | 37.4
38 | CC(CN1CCOCC1)n1cncc1-c1cnn(Cc2ccccc2)c1 (stereo not given) | -3.135
39 | Cc1cc(C(=O)N2CCC3(CCC(=O)N(CC(N)=O)C3)CC2)ccc1O | -64.3
40 | COc1cccc(OCc2cc(C(=O)NC[C@H]3CCCN3)n[nH]2)c1 | 25.4
41 | O=S(=O)(c1ccccc1)N1CCC2(CCCN2CC2CCCC2)C1 (stereo not given) | 71.1
42 | Cc1sc2nc(C(F)(F)F)nc(N3CCCN(C)CC3)c2c1C | 53.9
43 | NS(=O)(=O)CCNC(=O)c1nnn(-c2ccc(F)cc2)c1C1CC1 | 36.8
44 | COCCN1C[C@@H]2CN(c3ncccn3)C[C@@H]2C1=O | -14.6
45 | CN1CCC(c2n[nH]cc2-c2ccnc(N)c2)C1 (stereo not given) | 16.05
46 | CN(CCc1cccs1)C1CCCN(Cc2noc(C3CC3)n2)C1 (stereo not given) | 51.8
47 | CCOc1ccc(Cl)c(C(=O)N2CCCC(c3cc(C)[nH]n3)C2)n1 (stereo not given) | -4.13
48 | Cc1c[nH]c(CN(C)C(=O)[C@@]23CNC[C@@H]2CN(c2ncccn2)C3)n1 | 30
49 | Cc1nc(CN2C(=O)CC[C@@H]3[C@H]2CCN3C2CCOC2)cs1 (stereo not given in full) | -54.9
50 | Cc1noc([C@]23COC[C@H]2CN(C(=O)CN(C)C)C3)n1 | 46.6
51 | NC(=O)c1ccc(N2CCCCC2)c(NC(=O)c2cc(F)ccc2F)c1 | 93.1
52 | Cc1ccc(N2C[C@H](O)[C@@H](N3CCN(c4ccccn4)CC3)C2)nn1 | 6.29
53 | CNC(=O)c1ccc(C2CN(C(=O)c3cnn(C)c3)CCO2)nc1 (stereo not given) | 29.2
54 | CS(=O)(=O)N1CCCC1c1cccc(Cc2ccccc2F)n1 (stereo not given) | -51.4
55 | CN(C)S(=O)(=O)N1CCN(Cc2ccnc(N3CCCC3)n2)CC1 | 7.52

Reference: ChEMBL document CHEMBL4513216, “Probing the Open Global Health Chemical Diversity Library for Multistage-Active Starting Points for Next-Generation Antimalarials” (ACS Infect Dis, 2020)
